Measurements as given in ChEMBL document CHEMBL4513216, “Probing the Open Global Health Chemical Diversity Library for Multistage-Active Starting Points for Next-Generation Antimalarials” (ACS Infect Dis, 2020).
Hit rate of the full screen: of about 69,000 compounds, about 8,600 (12%) showed an effect of 50% or more. This excerpt belongs to a sample that is enriched for strong results.

Each molecule was assayed on Plasmodium berghei (assay: Screen against P. berghei liver stage (PbLuc), transformed with Luciferase, at 10uM). Details: tested at 10 uM.
Assay type: functional, HepG2

Structure (SMILES)	INHIBITION [%]
O=C(NCCCN1CCOCC1)c1ccn(COc2ccc(F)cc2)n1	-41.2
CN(C)c1ccc(CNC(=O)NCCc2cccs2)cn1	-11.9
NC(=O)COc1cccc(CN2CCc3cncnc3C2)c1	11.2
Cc1cnc(N2C[C@H]3CCCC(N(C)Cc4ccccn4)[C@H]3C2)nc1 (stereo not given in full)	55.7
Cc1cc(C)c2cc(CNC(C)C)c3nn(C)c(=O)n3c2c1	64.9
CCCc1noc(C2CC(=O)N(CCN(C)C)C2)n1 (stereo not given)	20.9
CC(CNC1CCN(c2ccccn2)CC1)Oc1ccc(F)cc1 (stereo not given)	65.4
CN(C)c1ccc(CNCc2ccc(N3CCOCC3)cc2)cn1	-0.551
O=C1Cc2cc(NC(=O)N3CCCN(Cc4cccs4)CC3)ccc2N1	42.7
CC(Cn1cccn1)C(=O)N1CCC(Nc2cccnn2)CC1 (stereo not given)	53.7
Cc1nn(C)c(N2CCOCC2)c1CNC(C)c1ccccn1 (stereo not given)	36.2
Cc1cnc(N2CCC3(CC(=O)N(Cc4csc(C)n4)C3)C2)nc1 (stereo not given)	54.7
CN(C)S(=O)(=O)c1ccc(=O)n(CC2CCCCO2)c1 (stereo not given)	4.52
CC(C(=O)N1CCCCC1)n1nc(-c2cccs2)cc(N)c1=O (stereo not given)	23
CC(C)c1n[nH]c(C2CN(C(=O)c3cc(C4CC4)[nH]n3)CCO2)n1 (stereo not given)	-20.2
COCC1CN(Cc2ccc(C)o2)Cc2nnn(C)c21 (stereo not given)	-102
Cc1onc(-c2ccncc2)c1C(=O)NC1CCCOC1 (stereo not given)	10.8
CCS(=O)(=O)N1CCN(CCn2cccn2)c2nc(C)ccc2C1	26.3
CN(C)C(=O)CC1CC2(CCN(CC3CC3)CC2)Oc2ccccc21 (stereo not given)	-51.6
O=C(c1cnccn1)N1C[C@H]2CC[C@@H](C1)N(S(=O)(=O)c1cccnc1)C2	-6.34
CC(CN1CCOCC1)NCC1CCN(c2cnn(C)c(=O)c2)CC1 (stereo not given)	33.5
Cc1nc(CC(=O)N2CCc3nc(-c4cnccn4)nc(O)c3C2)cs1	59.3

Structure (SMILES)	INHIBITION [%]
O=C(c1ccncc1F)N1CCc2onc(COc3cccnc3)c2C1	29.9
Fc1ccc(CN2CCC3(CCN(Cc4nccs4)CC3)C2)cc1	21.7
CN(C)c1ncc(-c2ccc(C(N)=O)cc2)c(C2CCNC2)n1 (stereo not given)	6.33
Cc1c(C2CC(=O)Nc3c2cnn3C(C)(C)C)cnn1C (stereo not given)	-56.7
Cc1nc(C2CN(C)CCO2)cc(N2CCC(CO)CC2)n1 (stereo not given)	32.8
Cc1cccc(CN2CCc3nnc(CN4CCCC4=O)n3CC2)n1	35.7
COC1COC2(CCN(Cc3ccc4ccccc4n3)CC2)C1 (stereo not given)	57.4
COc1ccc(CN2CCn3c(C(=O)N(C)C)cnc3C2)cc1	26.4
CCn1cc2c(n1)CN(Cc1nccs1)CC2COCC1CC1 (stereo not given)	71.1
Cc1nc(CC(=O)N2CCC(c3nn(C)c4ncccc34)CC2)cs1	26.8
O=C(NCC1CC1)[C@@H]1CCO[C@@H]2CCN(Cc3ccsc3)C[C@H]21	-9.71
CS(=O)(=O)NCC1CCCN(C(=O)c2cc3ccccc3o2)C1 (stereo not given)	57.8
Cc1cccn2c(CNC(C)CCn3cccn3)cnc12 (stereo not given)	32.3
CCOC(=O)N1CCC(NCC2CCN(c3cnn(C)c(=O)c3)C2)CC1 (stereo not given)	26.6
CC(C)c1cc(NC(=O)CN2CCCC2c2noc(C(C)C)n2)on1 (stereo not given)	52.3
O=C(c1cccs1)N1CCc2nnc(COc3cncnc3)n2CC1	28.2
NC(=O)c1ccc(NC(=O)Cn2cc(-c3ccccc3)ncc2=O)cc1	26.8
O=C(Nc1cc(C(F)(F)F)c[nH]c1=O)N1CCSCC1	-43.6
O=C(NC[C@H]1OC[C@@H](NCc2cccs2)[C@@H]1O)N1CCOCC1	-0.371
COc1ccc(OCCN2CCN(Cc3nccn3C)CC2)cc1	14.1
O=C(CCn1ncc2c(Cl)cccc21)NCC1CC1	68.9
CC(=O)NCCC1CCCCN1S(=O)(=O)c1ccc2ccccc2c1 (stereo not given)	29

Structure (SMILES)	INHIBITION [%]
CC(=O)Nc1ccc(C(=O)N2CCSCC2c2ccc(C)o2)cc1 (stereo not given)	-14.3
O=C(Nc1cccnc1N1CCCC1)C1CCS(=O)(=O)C1 (stereo not given)	-7.35
CN(C)Cc1cnc(CC2CCN(CCc3ccccc3)CC2)cn1	9.05
Cn1cc(C[C@H]2[C@H](N3CCOCC3)CCN2C2CCOCC2)cn1	0.804
CS(=O)(=O)Cc1noc(CN2CCc3c(Cl)cccc3C2)n1	82.5
Cc1noc(C)c1C(=O)N1CCCN(Cc2nccn2C(C)C)CC1	4.1
CSCCc1c(-c2ccccc2)ncn1CC(C)(C)N1CCCC1	26.7
CCN(Cc1ccccc1)c1ncnc2c(C)nn(CC)c12	-1.57
O=C(C1CCC2(CCN(CC3CCOCC3)CC2)O1)N1CCCCO1 (stereo not given)	38.3
Cc1nc(C)c(C(=O)NCCNC(=O)Cc2ccc(F)cc2)s1	-29.9
Cc1ccc(S(=O)(=O)N2CC[C@@H](O)C2)c(F)c1	2.25
Cc1cnn(CC2CCCN2CC(=O)Nc2cc(C)nn2C)c1 (stereo not given)	38.6
Cn1nc(C2CCN(C(=O)CN3CCCCC3)CC2)c2cccnc21	23.2
O=C(Nc1nccs1)NC1CCN(CC2CCCC2)CC1	21.45
CCc1nc(CN(C)C(=O)c2ccc(OCCCOC)nc2)cs1	82.5
O=C(Nc1cnc2n1CCCC2)C1CCCN1C1CCNCC1 (stereo not given)	15.7
CNC(=O)c1cnc(C=Cc2cc(OC)c(O)c(OC)c2)s1	50
Cc1ccccc1C(=O)N1CCOCC1CN(C)C (stereo not given)	1.06
O=C1OC2(CCNCC2)CN1CC(=O)N1CCCC1c1ccco1 (stereo not given)	16.8
CC(=O)N1N=C(COc2ccc3c(c2)OCO3)OC1c1ccc(C)cc1 (stereo not given)	-51.1
CN1CCN(CCCNC(=O)CCc2nc3cc(Br)cnc3[nH]2)CC1	38.9
Cn1cc(C2=CCN(CCC(=O)NCc3ccc(Cl)cc3)CC2)cn1	33.7

Structure (SMILES)	INHIBITION [%]
CCn1cc(CN2CCCN(C(=O)CCc3nccs3)CC2)cn1	1.78
CCN1CC2(CCC1=O)CCN(Cc1cccc(C#N)c1)CC2	33.4
Cc1ccccc1-n1cnc(Cl)c1C(=O)O	24.4
NC(=O)c1cc2c(nc1N)CCN(C(=O)C1CCCCC1)C2	62.9
CCNC(=O)C1CCN(c2cc(-c3ccccc3)nc3cc(C)nn23)C1 (stereo not given)	56.5
Cc1nnc(NC(=O)NC(C)Cn2cccn2)s1 (stereo not given)	-21.9
CCOc1ccc(NCc2cnc(N3CCN(C)CC3)nc2)cn1	-15.7
CCn1cnnc1C1CCN(C(=O)COc2ccccc2OC)CC1	-41.6
Cc1cc(C(=O)N2CCS(=O)(=O)CC2)c(C)o1	-9.21
COC(=O)[C@H](C)NC(=O)COc1nn(C)c2nc(C)cc(C)c12	-10.2
CCc1noc(C)c1C(=O)N1CCCC1c1c(C)nn(C)c1C (stereo not given)	31.8
Cc1ccccc1C(=O)N1C[C@@H]2OCCN(c3ncccn3)[C@@H]2C1	-2.35
Cc1cc(Cl)ccc1C(=O)N1C[C@H](C2CC2)[C@@H](N)C1	32.2
COc1cccc(-n2cc3[nH]c(=O)n(Cc4cccc(F)c4)n3c2=O)c1	36.3
O=C(CN(Cc1ccccc1)CC1CCOCC1)NC(=O)NC1CC1	55.1
Cc1cc(NC(=O)CNCc2csc(-c3ncccn3)n2)ccc1Cl	18
O=C(Cn1c(=O)oc2ccccc21)NCC1(O)CCc2ccccc21 (stereo not given)	-27.3
CN(C)c1ccc(C(=O)N2CCN(CC(C)(C)O)CC2)nn1	21.6
COc1cccc(SCCCn2cnc3c(N)ncnc32)c1	52.1
OC1CCN(c2ccnc(NCCc3ccccc3Cl)n2)CC1	39.1
O=C1COC2(CCN(C(=O)c3ccoc3)CC2)CN1Cc1cccnc1	0.112
Cn1nccc1-c1ccc2nc(C3CCNCC3)nn2c1	-3.33

Structure (SMILES)	INHIBITION [%]
Cn1cnnc1S(=O)(=O)C1CCN(S(=O)(=O)c2ccccc2F)CC1	15.7
CCN(CC)C(CNCc1ccc(OC)c(F)c1)c1ccco1 (stereo not given)	-75
CCNCCC(Cc1ccccc1)c1ccco1 (stereo not given)	31.2
COCCS(=O)(=O)Cc1csc(NC(C)=O)n1	21.8
O=C(O)c1ccccc1C1CCN(C2CCN(c3ccccc3)CC2)C1 (stereo not given)	35.1
COCCN1C(=O)C2(CCC(C(=O)Nc3ccc(F)cc3)CC2)N=C1C (stereo not given)	20.1
CC(=O)N1CCc2c(nc(N(C)C)nc2NCCC2CCCCO2)C1 (stereo not given)	45.1
Cc1cccnc1C(Cc1ccsc1)NC(=O)Cn1cccnc1=O (stereo not given)	59
Cc1nn(C)c(Cl)c1C1CCCN1C(=O)c1ccc2c(c1)COC2 (stereo not given)	7.12
NC(=O)COc1cccc(CN2CCCC2c2ccc[nH]2)c1 (stereo not given)	62.6
O=C(NC[C@]12COC[C@H]1CN(C1CCOCC1)C2)c1ccco1	38.7
Clc1ccc(-n2cnnc2CCCN2CCOCC2)cc1	15.6
CC(C)N1CCC(c2nccnc2Nc2ncccn2)CC1	42.4
Cc1nc(CCNc2nc(N(C)C)nc3c2CCCC3)cc(=O)[nH]1	24.7
Cc1nnc2n1CCN(C(=O)c1cc(Cl)c(Br)[nH]1)C2	-33.32
N#Cc1ccc(N2CCC(OCCc3ccccc3)CC2)nc1	45.5
Cc1cn2c(n1)CCC(NC(=O)CCC1CC1)C2 (stereo not given)	26.9
Cc1ccc(C(=O)N(C)Cc2ccc(Br)s2)c(=O)[nH]1	37.4
COCc1nc(CNc2cccc(-c3nc(C)c(C)o3)c2)cs1	65.3
Cn1ccc(C(=O)N2CCOC(c3ccccn3)C2)cc1=O (stereo not given)	-5.71
Cc1cc(C)n(-c2ccc(N3CCC(O)CC3)nc2)n1	50.5
CN(Cc1cnn(C)c1)C(=O)NCCc1ccc2c(c1)OCCO2	-2.862
